This is an account of results in PubChem BioAssay (NCI).

The nature of assay [1]: NCI Yeast Anticancer Drug Screen. Data for the rad50 strain (AID 155).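 Also: 0% = growth of vehicle-only cultures of the same strain.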 To be noted: S. cerevisiae rad50 strain growth inhibition; at 50.0 µM; hits give high values. A digest of the protocol:
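Growth of the mutant yeast was measured after compound exposure and referenced to vehicle-treated cultures.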

Assay [2] can be described thus: NCI Yeast Anticancer Drug Screen. Data for the mec2-1 strain (AID 157). To be noted: S. cerevisiae mec2-1 strain, at 50.0 µM, hits give high values. A digest of the protocol:
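Strain: mec2-1 (DNA repair/cell cycle alteration). Compound exposure, then growth measured; inhibition expressed relative to vehicle.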

Assay [3] in a line: NCI Yeast Anticancer Drug Screen. Data for the sgs1 mgt1 strain (AID 161).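 Also: 0% = growth of cultures given vehicle only.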 To be noted: S. cerevisiae sgs1 mgt1 strain, at 50.0 µM, hits give high values. Put shortly: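 Test agents were incubated with a DNA-repair-mutant yeast strain. Growth was then read and compared against vehicle-treated controls.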
Assay [4] can be described thus: NCI Yeast Anticancer Drug Screen. Data for the cln2 rad14 strain (AID 165).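 Also: 0% = growth equal to vehicle treated cultures.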 To be noted: S. cerevisiae cln2 rad14 strain, at 50.0 µM, hits give high values. Put shortly: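 Compounds are applied to the cln2 rad14 yeast strain, and growth is then compared with that of vehicle-treated cultures to give inhibition.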
Assay [5] is described as follows: NCI Yeast Anticancer Drug Screen. Data for the bub3 strain (AID 167). Particulars: S. cerevisiae bub3 mutant strain, at 50.0 µM, hits give high values. A digest of the protocol:
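Whole-cell yeast assay. The mutant strain was incubated with compounds, and growth inhibition was determined by comparison with vehicle-treated cells.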

A short description of assay [6]: NCI Yeast Anticancer Drug Screen. Data for the mlh1 rad18 strain (AID 175). To be noted: S. cerevisiae mlh1 rad18 strain growth inhibition; at 50.0 µM; hits give high values. Put shortly:
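Read-out is yeast growth inhibition, calculated against vehicle-only controls. The compound was applied to a strain engineered with DNA damage repair alterations.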

Compounds without any hit were thinned out: in the full panel of roughly 79,000, 15% have a hit. A number with no mark means an inactive call. Calls of active or inactive are those of the source. Rule as the data show it: active = growth inhibition above about 70%; inactive = the rest.

`COc1ccc2c(c1O)[C@@]13CCN(C)[C@@H](C2)[C@H]1CC(C)C(=O)C3` (some centres undefined): the growth inhibition in assay [1] was 5.65%; in assay [2], -30.6%; in assay [3], 8.55%; in assay [4], 17.2%; in assay [5] it was -0.6%; in assay [6] it was -2.5%.
As to `O=CNNC(=O)C(Cl)Cl`, the growth inhibition in assay [1] was 4.25%; in assay [2], -11.9%; in assay [3] it was -10.1%; in assay [4], -31.3%; in assay [5], -3.45%; in assay [6] it was 8.9%.
Take `ClCCOCOCCCl`: the growth inhibition in assay [1] was -0.5%; in assay [2], -7.1%; in assay [3] it was -20.1%; in assay [4] it was -38%; in assay [5], -6.15%; in assay [6], -7.25%.
For `COC(=O)CNP(=O)(NCC(=O)OC)N(CCCl)CCCl`, the growth inhibition in assay [1] was -8.2%; in assay [2], -14.8%; in assay [3] it was -18.6%; in assay [4], 5.2%; in assay [5] it was -1.65%; in assay [6], 5.7%.
Consider `COc1ccc([N+](=O)[O-])cc1N=Cc1ccc(N(CCCl)CCCl)cc1C`, for which the growth inhibition in assay [1] is 43%; in assay [2] it was 13.3%; in assay [3] it was 52.2%; in assay [4], 18.6%; in assay [5], 3.5%; in assay [6], 17.1%.
With `CP1CC(Br)C(Br)C1` (centres undefined), the growth inhibition is 3.6% in assay [1]; -5% in assay [2]; 19.9% in assay [3]; -7.05% in assay [4]; 6.5% in assay [5]; 2.5% in assay [6].
On to `COc1cc2c(c(OC)c1OC)-c1ccc(O)cc1C(NC(C)=O)CC2` (centres undefined), for which the growth inhibition in assay [1] was -13.2%; in assay [2] it was -18.8%; in assay [3], -4.1%; in assay [4] it was 17.4%; in assay [5], 0.65%; in assay [6], 31.2%.
For the molecule `CCNCCC1(CC)C(=O)NC(=O)NC1=O`, the growth inhibition is -22.2% in assay [1]; -16.8% in assay [2]; -27.4% in assay [3]; 2.2% in assay [4]; -43.7% in assay [5]; -10.6% in assay [6].
Consider `CCc1cccc(C(C)C)c1NC(=O)C(=O)C1C(=O)NC(=O)NC1=O`, for which the growth inhibition in assay [1] is -40.1%; in assay [2], -12.2%; in assay [3], -9.45%; in assay [4] it was 18.1%; in assay [5], -10.6%; in assay [6], -31.4%.
`O=S(=O)(F)c1cc(Cl)c(S)cc1Cl`: the growth inhibition in assay [1] was 7.75%; in assay [2] it was -1.85%; in assay [3], 4.2%; in assay [4] it was 16.1%; in assay [5], -1.55%; in assay [6] it was -2.45%.
`O=[N+]([O-])c1ncc[nH]1`: the growth inhibition in assay [1] was 6.75%; in assay [2], -19.7%; in assay [3] it was 11.6%; in assay [4], 3.1%; in assay [5], 8.2%; in assay [6], 14.9%.
Take `CCN1C[C@]2(C)CC[C@H](O)C34C1C(C[C@@H]32)[C@@]1(O)CC[C@H]2C[C@@H]4[C@@H]1[C@H]2O`: the growth inhibition is 19.4% in assay [1]; 1.15% in assay [2]; -1.45% in assay [3]; 23.8% in assay [4]; 6.7% in assay [5]; 31.2% in assay [6].
Turning to `CCCC(C)COC(=O)Cc1ccccc1` (centres undefined), the growth inhibition in assay [1] was 18.3%; in assay [2], 18.2%; in assay [3] it was 9.55%; in assay [4], -27.9%; in assay [5], 4.3%; in assay [6], 15.2%.
`CN(C)c1ccc(/C=C/[N+](=O)[O-])cc1`: the growth inhibition was -3% in assay [1]; -17.4% in assay [2]; 12.4% in assay [3]; -15.7% in assay [4]; 0.6% in assay [5]; -3.25% in assay [6].
Take `COc1cccc2c1C(=O)c1c(O)c3c(c(O)c1C2=O)CC(O)(C(=O)CO)CC3OC1CC(N2CCOCC2C#N)C(O)C(C)O1` (centres undefined): the growth inhibition in assay [1] was 86.7% (active); in assay [2], 90.2% (active); in assay [3], 88.9% (active); in assay [4] it was 86.5% (active); in assay [5], 88.2% (active); in assay [6] it was 89.8% (active).
Turning to `COP1(=O)Oc2ccccc2C(=O)C(C(F)(F)F)(C(F)(F)F)O1` (centres undefined), the growth inhibition is -16.9% in assay [1]; -1.6% in assay [2]; -15.8% in assay [3]; 5.05% in assay [4]; -20.2% in assay [5]; -34.1% in assay [6].
Consider `CN(C)C(=O)Sc1ccc(S(=O)(=O)F)c(Cl)c1Cl`, for which the growth inhibition was 26.4% in assay [1]; 13.3% in assay [2]; 31.1% in assay [3]; 21.9% in assay [4]; 3.25% in assay [5]; 24.6% in assay [6].
For the molecule `c1ccc(CN2CCNCC2)cc1`, the growth inhibition in assay [1] was -8.35%; in assay [2], -14.4%; in assay [3], 1.9%; in assay [4], -14.1%; in assay [5] it was 4.9%; in assay [6], -9.7%.
Take `O=C(O)C(CSC(c1ccccc1)c1ccccc1)N1C(=O)c2ccccc2C1=O` (centres undefined): the growth inhibition was 47.9% in assay [1]; 36.4% in assay [2]; 46.4% in assay [3]; 43.3% in assay [4]; 29.1% in assay [5]; 44.7% in assay [6].
